Source: paper PMC4336329 (PLoS ONE, 2015)
About 14,000 (4.5%) of roughly 310,000 compounds showed an effect of 50% or more. Effects have a minus sign here. Many of the other results were omitted from the sample, so strong results are more common in it than they were.

Target: human ether-à-go-go-related gene (hERG) potassium channel (human, UniProt Q12809)
Assay: primary screen, population patch clamp on CHO cells stably expressing hERG; higher = less effect of the substance
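Further: peak tail current of the secondary pulse compared with the same well before compound.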

Chain of human ether-à-go-go-related gene (hERG) potassium channel (Q12809 whole entry, looked up): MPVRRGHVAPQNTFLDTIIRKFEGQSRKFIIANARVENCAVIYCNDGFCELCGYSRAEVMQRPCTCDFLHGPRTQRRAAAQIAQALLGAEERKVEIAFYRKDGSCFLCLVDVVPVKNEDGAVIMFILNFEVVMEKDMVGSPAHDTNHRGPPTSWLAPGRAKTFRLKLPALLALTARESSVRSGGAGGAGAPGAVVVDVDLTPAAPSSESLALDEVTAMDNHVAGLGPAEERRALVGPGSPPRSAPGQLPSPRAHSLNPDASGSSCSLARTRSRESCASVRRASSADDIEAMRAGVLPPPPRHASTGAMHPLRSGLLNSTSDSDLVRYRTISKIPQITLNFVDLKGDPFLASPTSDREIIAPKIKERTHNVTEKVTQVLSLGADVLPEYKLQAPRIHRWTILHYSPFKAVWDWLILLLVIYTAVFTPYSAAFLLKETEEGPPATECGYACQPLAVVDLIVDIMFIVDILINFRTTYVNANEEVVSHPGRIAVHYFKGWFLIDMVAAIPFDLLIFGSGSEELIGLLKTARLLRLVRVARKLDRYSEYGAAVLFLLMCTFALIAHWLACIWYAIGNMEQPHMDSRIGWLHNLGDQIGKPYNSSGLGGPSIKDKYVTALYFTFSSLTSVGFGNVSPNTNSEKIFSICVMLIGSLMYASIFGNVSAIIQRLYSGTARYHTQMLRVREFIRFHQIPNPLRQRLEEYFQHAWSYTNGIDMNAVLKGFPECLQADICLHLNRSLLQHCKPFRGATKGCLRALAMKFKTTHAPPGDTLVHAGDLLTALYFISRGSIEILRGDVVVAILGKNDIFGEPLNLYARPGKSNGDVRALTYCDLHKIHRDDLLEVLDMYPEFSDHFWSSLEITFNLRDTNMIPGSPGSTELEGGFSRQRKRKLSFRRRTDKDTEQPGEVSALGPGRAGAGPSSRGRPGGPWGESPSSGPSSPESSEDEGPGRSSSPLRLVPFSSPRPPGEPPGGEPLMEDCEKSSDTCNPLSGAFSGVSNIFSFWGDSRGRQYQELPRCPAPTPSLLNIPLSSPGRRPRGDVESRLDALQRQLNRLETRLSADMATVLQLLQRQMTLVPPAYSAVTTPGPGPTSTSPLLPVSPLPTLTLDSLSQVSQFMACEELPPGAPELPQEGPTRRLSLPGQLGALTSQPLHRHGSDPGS

Going from CCn1c(-c2ccco2)n[nH]c1=S to O=C1c2ccccc2C(=O)N1Cc1ccco1, the “hERG current change (%, negative = inhibition) at 10uM” value falls from 12% to -3.32%.

First: N#C/C(=C\c1ccc(OCc2ccc(Br)cc2)cc1)C(=O)Nc1cccc(C(=O)O)c1
Second: NC(=O)CC(NC(=O)Cc1ccc(Br)cc1)c1ccc(NCc2ccc(F)c(F)c2)c([N+](=O)[O-])c1 (centres unmarked)
The “hERG current change (%, negative = inhibition) at 10uM” value of the first is higher: 17.8% for the first, -1.71% for the second.

Going from CCOC(=O)c1c(C)[nH]c(C(=O)CSc2ccccc2)c1C to CCCc1nc2ccccc2c(=O)n1-c1ccc(C(=O)OCC)cc1, the “hERG current change (%, negative = inhibition) at 10uM” value rises from 3.05% to 13.5%.

Going from C/C(Cn1nnc2ccccc21)=N\OC(=O)c1ccccc1C to C/C(Cn1nnc2ccccc21)=N/OC(=O)c1c(F)cccc1F, the “hERG current change (%, negative = inhibition) at 10uM” value rises from -63.9% to 12.5%.

Going from O=C(O)Cn1nnc2ccccc21 to O=C(Cn1nnc2ccccc21)c1ccc(Cl)cc1, the “hERG current change (%, negative = inhibition) at 10uM” value falls from -3.4% to -4.9%.

Going from C/C(Cn1nnc2ccccc21)=N\OC(=O)c1cc(F)c(F)cc1Cl to Cc1ccccc1NC(=O)Cn1nnc2ccccc21, the “hERG current change (%, negative = inhibition) at 10uM” value rises from -80.5% to -12%.

First: C[N+]1(CC(=O)Nc2ccc(F)cc2)CCN(C(=O)c2ccco2)CC1.[Cl-]
Second: Cc1cc(Nc2ccc(C(=O)N3CCCCC3)cc2)c2cccc(C)c2n1
The “hERG current change (%, negative = inhibition) at 10uM” value of the first is higher: 13.2% for the first, -23.5% for the second.

Going from COc1ccc(CCNC(=O)C2CCCCC2C(=O)O)cc1OC (centres unmarked) to COc1ccc(S(=O)(=O)N2CCC(C(=O)NCc3ccco3)CC2)cc1C, the “hERG current change (%, negative = inhibition) at 10uM” value rises from -2.9% to 8.26%.

Compared with Nc1ccc([N+](=O)[O-])cc1C(=O)NNC(=O)c1ccco1, O=S1(=O)NC(=NCc2ccco2)c2ccccc21 is lower in “hERG current change (%, negative = inhibition) at 10uM” value: 25.9% for the first, 2.66% for the second.

Going from O=C(CSCc1ccccc1)Nc1ccc2c(c1)OCO2 to O=C(CN1C(=O)CSc2ncccc21)Nc1cccc(Cl)c1, the “hERG current change (%, negative = inhibition) at 10uM” value falls from 7.4% to -25.4%.

First: CSc1ncc(/C=C2/C(=O)NC(=O)N(C)C2=O)cn1
Second: Cc1ccnc(SCC(=O)c2ccc(Br)s2)n1
The “hERG current change (%, negative = inhibition) at 10uM” value of the first is higher: 18.8% for the first, 3.59% for the second.

Going from CC(=O)[C@@]1(O)CC[C@H]2[C@@H]3CCC4=CC(=O)CC[C@]4(C)[C@H]3CC[C@@]21C to C[C@]12CCC(=O)C=C1CC[C@@H]1[C@@H]2CC[C@@]2(C)[C@H]1CC[C@]2(O)C(=O)CO, the “hERG current change (%, negative = inhibition) at 10uM” value rises from 1.7% to 9.17%.

Compared with C[C@]12CCC(=O)C=C1CCC1C2CC[C@@]2(C)C1CC[C@@]2(O)CC#N (some centres unmarked), Cc1cc(C)cc(Nc2cnn(C34CC5CC(CC(CC(=O)O)(C5)C3)C4)c(=O)c2Cl)c1 is higher in “hERG current change (%, negative = inhibition) at 10uM” value: -59.8% for the first, 5.39% for the second.

Compared with c1coc(CN=C2NC(=NCc3ccco3)c3ccccc32)c1, Cc1ccc(NC(=O)CCN2C(=O)c3cccc4cccc(c34)C2=O)cc1 is higher in “hERG current change (%, negative = inhibition) at 10uM” value: -66.4% for the first, 9.71% for the second.

First: CC(=O)c1cccc(Nc2cc(C)nc3c(C)cc(C)cc23)c1.Cl
Second: CC(=O)c1ccc(Nc2cc(C)nc3c(C)cc(C)cc23)cc1
The “hERG current change (%, negative = inhibition) at 10uM” value of the first is lower: -56.1% for the first, -45.7% for the second.

Going from Cc1cc(C)c2nc(C)cc(Nc3ccc(C(=O)N(C)C)cc3)c2c1 to CC(=O)c1ccc(Nc2cc(C)nc3c(C)cccc23)cc1, the “hERG current change (%, negative = inhibition) at 10uM” value falls from -28.1% to -36.2%.

First: CC(=O)c1cccc(Nc2cc(C)nc3c(C)cccc23)c1.Cl
Second: C/C(=N\Nc1nnc2c3ccccc3n(C)c2n1)c1ccc(C)o1
The “hERG current change (%, negative = inhibition) at 10uM” value of the first is lower: -72.8% for the first, -52.4% for the second.

Compared with Cc1cc(C)nc(-n2cc(C(=O)c3cc(F)ccc3O)cn2)n1, Cn1c2ccccc2c2nnc(N/N=C/c3ccc(O)cc3)nc21 is lower in “hERG current change (%, negative = inhibition) at 10uM” value: 9.85% for the first, -0.978% for the second.

First: CCOC(=O)C1=C(C)NC(=O)NC1c1cc2c(cc1Br)OCO2 (centres unmarked)
Second: CN(CC(=O)Nc1ccc(F)c(F)c1F)C(=O)CC1OC(=O)c2ccccc21 (centres unmarked)
The “hERG current change (%, negative = inhibition) at 10uM” value of the first is higher: 6.32% for the first, -27.6% for the second.

Compared with NC(=S)N1OC[C@@H]2COc3ccc4ccccc4c3[C@@H]21, Cn1c2ccccc2c2nnc(NN)nc21 is higher in “hERG current change (%, negative = inhibition) at 10uM” value: 4.27% for the first, 12.2% for the second.

First: CC(C)c1ccc(N2C=Nc3ccc(C(C)C)cc3C2)cc1
Second: CCOc1ccc(N2C=Nc3ccc(OCC)cc3C2)cc1
The “hERG current change (%, negative = inhibition) at 10uM” value of the first is higher: -9.45% for the first, -63.9% for the second.

Compared with CCOc1ccc(N2Cc3ccccc3C2)cc1, CN(CC(=O)Nc1ccccn1)S(=O)(=O)c1ccc(Cl)cc1 is lower in “hERG current change (%, negative = inhibition) at 10uM” value: -2.48% for the first, -9.34% for the second.

Going from O=C1SCCC1NC(=O)C(c1ccccc1)c1ccccc1 (centres unmarked) to O=C(Nc1nc(-c2ccccn2)cs1)c1ccc(Br)s1, the “hERG current change (%, negative = inhibition) at 10uM” value rises from 3.15% to 7.34%.

Compared with C/C(=N\NC(=S)NC(C)C)c1ccc(C(C)(C)C)cc1, Cc1noc(C)c1S(=O)(=O)Nc1ccc(C(C)C)cc1 is lower in “hERG current change (%, negative = inhibition) at 10uM” value: 11.1% for the first, -17.6% for the second.

Compared with CCCCCCCCNC(=O)c1cccnc1SCC(=O)Nc1ccccc1OC, CCCCCNC(=O)c1cccnc1SCC(=O)Nc1ccccc1OC is lower in “hERG current change (%, negative = inhibition) at 10uM” value: 2.4% for the first, -65.6% for the second.

Compared with CCCCCCCCNC(=O)c1cccnc1SCC(=O)Nc1ccc(OC)cc1OC, COc1ccc(C2C3(C#N)C(N)=NC(OC)(OC)C23C#N)cc1 (centres unmarked) is lower in “hERG current change (%, negative = inhibition) at 10uM” value: 5.99% for the first, -53.4% for the second.

First: O=C(CN1C(=O)C2CCCCC2C1=O)Nc1ccc(OC(F)F)c(Cl)c1 (centres unmarked)
Second: CCc1ccc(NS(=O)(=O)c2c(C)noc2C)cc1
The “hERG current change (%, negative = inhibition) at 10uM” value of the first is higher: -2.68% for the first, -10.3% for the second.

First: Cc1ccc(NS(=O)(=O)c2c(C)noc2C)cc1
Second: COC1(OC)N=C(N)C2(C#N)C(c3ccc(C)cc3)C12C#N (centres unmarked)
The “hERG current change (%, negative = inhibition) at 10uM” value of the first is lower: -55.1% for the first, 10.1% for the second.

First: CC1(C)CC(=O)C2=C(C1)N(c1ccccc1C#N)C(N)=C(C#N)C2c1cccs1 (centres unmarked)
Second: COC1(OC)N=C(N)C2(C#N)C(c3ccc(F)cc3)C12C#N (centres unmarked)
The “hERG current change (%, negative = inhibition) at 10uM” value of the first is lower: -13% for the first, 5% for the second.

For CCOC(=O)C1(C(F)(F)F)N=C(N(C)C)OC(N(C)C)=N1, the “hERG current change (%, negative = inhibition) at 10uM” value was 5.29%.
